Measured values reported in PubChem BioAssay AID1159580 (chemical genetic matrix, 2015).
Screen size: about 5,500 compounds; about 2,000 (36%) were called active. About 18% were inconclusive and are not listed. Cut-off read from the data, not from the text of the source: active = normalized growth mostly below about 0.91 (no sharp cut-off); inconclusive = no clear call, values can overlap the other calls; inactive = mostly above about 0.92. This is one part of the list.

Experiment: chemical genetic growth profiling, strain panel (AID 1159580);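 note: tested at 20 µM; growth read once vehicle control cultures reached saturation at 30 °C; 1 = growth at the plate median or of vehicle wells; lower values mean less growth of the strain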
Details: S. cerevisiae deletion strains, growth OD

Measured: normalized growth

CN1CC(=O)N2[C@H](c3ccc4c(c3)OCO4)c3[nH]c4ccccc4c3C[C@@H]2C1=O
inactive: locus YHR030C, strain SLT2, stronger effect = lower value 0.966 | locus YHR079C, strain IRE1, stronger effect = lower value 0.947 | locus YJL095W, strain BCK1, stronger effect = lower value 0.964 | locus YJR066W, strain TOR1, stronger effect = lower value 0.913 | locus YLR113W, strain HOG1, stronger effect = lower value 0.968 | locus YNL183C, strain NPR1, stronger effect = lower value 0.918 | locus YOR231W, strain MKK1, stronger effect = lower value 0.975 | locus YPL256C, strain CLN2, stronger effect = lower value 0.946

O=C(O)c1ccc2c(c1)OCO2
inactive: locus YAL021C, strain ccr4, stronger effect = lower value 1.01 | locus YAL026C, strain drs2, stronger effect = lower value 0.983 | locus YAL030W, strain snc1, stronger effect = lower value 1.01 | locus YBL061C, strain skt5, stronger effect = lower value 1 | locus YBR009C, strain hhf1, stronger effect = lower value 0.997 | locus YBR023C, strain chs3, stronger effect = lower value 1.01 | locus YBR171W, strain sec66, stronger effect = lower value 0.992 | locus YBR231C, strain swc5, stronger effect = lower value 1.01 | locus YBR279W, strain paf1, stronger effect = lower value 1.01 | locus YCL011C, strain gbp2, stronger effect = lower value 0.979 | locus YCL016C, strain dcc1, stronger effect = lower value 1.01 | locus YCL061C, strain MRC1, stronger effect = lower value 0.984 | locus YCL069W, strain vba3, stronger effect = lower value 0.984 | locus YCR088W, strain abp1, stronger effect = lower value 0.984 | locus YDL005C, strain med2, stronger effect = lower value 1.01 | locus YDL040C, strain nat1, stronger effect = lower value 1.01 | locus YDR001C, strain nth1, stronger effect = lower value 0.982 | locus YDR069C, strain doa4, stronger effect = lower value 1.02 | locus YDR137W, strain rgp1, stronger effect = lower value 1.01 | locus YDR159W, strain sac3, stronger effect = lower value 0.98 | locus YDR195W, strain ref2 1.02 | locus YDR297W, strain sur2, stronger effect = lower value 1.01 | locus YDR334W, strain swr1, stronger effect = lower value 0.994 | locus YDR335W, strain msn5, stronger effect = lower value 1.01 | locus YDR392W, strain spt3, stronger effect = lower value 0.979 | locus YEL003W, strain gim4, stronger effect = lower value 0.98 | locus YEL037C, strain rad23, stronger effect = lower value 0.987 | locus YEL061C, strain CIN8 (second series), stronger effect = lower value 0.988 | locus YER015W, strain faa2, stronger effect = lower value 0.997 | locus YER016W, strain bim1, stronger effect = lower value 1.01 | locus YER111C, strain swi4, stronger effect = lower value 0.978 | locus YER155C, strain BEM2 (second series), stronger effect = lower value 0.992 | locus YFR010W, strain ubp6, stronger effect = lower value 0.994 | locus YGL167C, strain pmr1, stronger effect = lower value 1.02 | locus YGL173C, strain kem1, stronger effect = lower value 1.01 | locus YGL227W, strain vid30, stronger effect = lower value 0.973 | locus YGL240W, strain doc1, stronger effect = lower value 0.998 | locus YGL253W, strain hxk2, stronger effect = lower value 1.01 | locus YHR013C, strain ard1, stronger effect = lower value 1.05 | locus YHR027C, strain rpn1, stronger effect = lower value 1.03 | locus YHR142W, strain chs7, stronger effect = lower value 1 | locus YJL092W, strain hpr5, stronger effect = lower value 0.985 | locus YJL095W, strain BCK1 (second series), stronger effect = lower value 1.02 | locus YJL115W, strain asf1, stronger effect = lower value 0.994 | locus YJL129C, strain trk1, stronger effect = lower value 0.998 | locus YJL154C, strain vps35, stronger effect = lower value 0.989 | locus YJL164C, strain tpk1, stronger effect = lower value 1 | locus YJL166W, strain qcr8, stronger effect = lower value 1.02 | locus YJL187C, strain SWE1, stronger effect = lower value 1.02 | locus YKL160W, strain elf1, stronger effect = lower value 1 | locus YKR026C, strain gcn3, stronger effect = lower value 0.983 | locus YKR091W, strain srl3, stronger effect = lower value 1.01 | locus YLL001W, strain dnm1, stronger effect = lower value 1.01 | locus YLL026W, stronger effect = lower value 1.01 | locus YLL041C, strain sdh2, stronger effect = lower value 1 | locus YLR027C, strain aat2, stronger effect = lower value 1 | locus YLR221C, strain rsa3, stronger effect = lower value 0.999 | locus YLR258W, strain gsy2, stronger effect = lower value 1 | locus YLR262C, strain YPT6 (second series), stronger effect = lower value 1.01 | locus YLR320W, strain mms22, stronger effect = lower value 1.03 | locus YLR342W, strain FKS1, stronger effect = lower value 1.05 | locus YLR357W, strain rsc2, stronger effect = lower value 1.09 | locus YLR370C, strain arc18, stronger effect = lower value 1.01 | locus YLR384C, strain iki3, stronger effect = lower value 1.01 | locus YML120C, strain ndi1, stronger effect = lower value 1.01 | locus YMR058W, strain fet3, stronger effect = lower value 0.997 | locus YMR125W, strain sto1, stronger effect = lower value 1.07 | locus YMR129W, stronger effect = lower value 1 | locus YMR205C, strain PFK2, stronger effect = lower value 1.01 | locus YMR231W, strain pep5, stronger effect = lower value 1.01 | locus YNL071W, strain lat1, stronger effect = lower value 1.01 | locus YNL209W, strain ssb2, stronger effect = lower value 1.01 | locus YNL248C, strain rpa49, stronger effect = lower value 1.02 | locus YNL322C, strain KRE1 (second series), stronger effect = lower value 0.991 | locus YNR049C, strain mso1, stronger effect = lower value 1.01 | locus YOR001W, strain rrp6, stronger effect = lower value 0.994 | locus YOR070C, strain gyp1, stronger effect = lower value 0.999 | locus YOR080W, strain dia2, stronger effect = lower value 1.01 | locus YOR083W, strain WHI5, stronger effect = lower value 1 | locus YOR106W, strain vam3, stronger effect = lower value 1 | locus YOR265W, strain rbl2, stronger effect = lower value 1 | locus YOR270C, strain vph1, stronger effect = lower value 1.05 | locus YOR290C, strain snf2, stronger effect = lower value 0.967 | locus YPL051W, strain arl3, stronger effect = lower value 1.01 | locus YPL078C, strain atp4, stronger effect = lower value 0.995 | locus YPL106C, strain sse1, stronger effect = lower value 1 | locus YPL240C, strain hsp82, stronger effect = lower value 1.01
